Screening data (PubChem)
Compounds with a hit are over-represented: about 3% of the library has one in this group of screens.
Sm TGR block: inhibitors of Schistosoma mansoni thioredoxin glutathione reductase; purified TGR, DTNB reduction, TNB absorbance 405 nm; Potency, µM (highest dose often 114 µM), without a hit: at the top dose activity change, negative = inhibition, hits mostly inhibitors; 360,000 compounds, 3% hits; AID 485364; note: nearly all actives have a fitted effect of over 60% in size
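Kinetic colorimetric format: TGR-catalysed, NADPH-driven DTNB reduction monitored via TNB absorbance. Enzyme dispensed at 20 nM; compound exposure 15 min at room temperature before reaction start.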
LmPK inh: blocks Leishmania mexicana pyruvate kinase activity; 290,000 compounds, 0.37% hits; Q27686; purified LmPK, Kinase-Glo ATP luminescence, 1 h; Potency, µM (series often up to 57.5 µM), for the others: at the highest dose activity change, negative = inhibition, actives largely listed as inhibitors
Target sequence (Q27686 whole entry, looked up): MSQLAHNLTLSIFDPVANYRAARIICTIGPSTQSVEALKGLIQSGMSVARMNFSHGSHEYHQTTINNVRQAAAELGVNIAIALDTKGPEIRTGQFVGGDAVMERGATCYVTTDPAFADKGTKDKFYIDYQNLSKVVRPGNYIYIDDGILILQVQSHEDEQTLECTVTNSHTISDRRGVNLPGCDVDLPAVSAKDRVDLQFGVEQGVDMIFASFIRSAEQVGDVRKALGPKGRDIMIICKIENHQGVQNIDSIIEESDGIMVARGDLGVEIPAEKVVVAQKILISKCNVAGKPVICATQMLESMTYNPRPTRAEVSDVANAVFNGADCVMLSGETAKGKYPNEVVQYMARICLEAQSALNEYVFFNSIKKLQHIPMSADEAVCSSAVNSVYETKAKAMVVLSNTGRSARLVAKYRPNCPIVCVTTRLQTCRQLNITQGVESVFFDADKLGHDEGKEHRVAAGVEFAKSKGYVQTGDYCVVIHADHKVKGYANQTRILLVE
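Pyruvate kinase activity monitored as ATP production (luciferase luminescence). Conditions: 0.1 nM enzyme, 0.5 mM PEP, 0.1 mM ADP, 1 h, RT; normalized against uninhibited and no-enzyme wells.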
TbPYK inhibitor: T. brucei pyruvate kinase inhibition; AID 624173; 410,000 compounds, 0.12% hits; TbPYK enzyme, Kinase-Glo Plus ATP luminescence, 45 min; Potency, µM (series often up to 76.8 µM), inactives show top-dose activity, negative = inhibition, most hits filed as inhibitors; Q57TT1; note: nearly all actives have a fitted effect of over 50% in size
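Luminescent Kinase-Glo Plus end-point after 45 min room-temperature reaction of T. brucei pyruvate kinase started with 130 uM ADP (final). Buffer TEA 50 mM pH 7.2 with KCl, MgCl2, BSA, Tween-20; titration-based qHTS with fitted concentration-effect curves.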
RE007 growth inh: less growth of the S. pombe RE007 Vpr strain. S. pombe RE007 Vpr strain, BacTiter-Glo ATP luminescence, 24 h. 360,000 compounds, 0.21% hits. Potency, µM (doses to about 92.2 µM), for the others: at the top dose activity change, negative = less growth, actives largely listed as inhibitors; active = well fitted falling curve with a large enough effect; inconclusive = small, poorly fitted or top-dose-only effect; inactive = no such curve, though single readings can be large or run the other way; note: nearly all actives have a fitted effect of over 50% in size
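Fission yeast RE007 carrying one integrated HIV-1 vpr copy, seeded at OD 0.01 in PMG+AL medium with 23 nL pinned compound. Grown 24 h at 30 degrees; viability read by BacTiter-Glo luminescence after 5 min.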
Starred values were filed as active, the others as inactive; ? = inconclusive; nt = not tested or not shown; [ ] = another dose, or the depositor's remark. Unless noted, calls come from the whole dose curve; as a rule, active = well fitted curve in the direction sought with a large enough effect; inconclusive = small, poorly fitted or top-dose-only effect, or another doubt; inactive = no such curve, though single readings can be large; an effect the other way counts as inactive or inconclusive. % is set by controls: 0 for no effect and ±100 for the full control effect; potency is the fitted concentration of half-maximal effect.

SMILES	Sm TGR block	LmPK inh	TbPYK inhibitor	RE007 growth inh
N#CC(C#N)=Cc1ccc(-c2ccccc2)o1	?	0%	nt	nt
CCOc1ccc(CCNCc2c(C(=O)O)n(Cc3ccc(C)cc3)c3cc(OC)ccc23)cc1	-6%	nt	0%	nt
O=C(c1ccc(CS(=O)c2ccccc2Cl)o1)N1CCN(c2ccccc2F)CC1 (configuration not stated)	0%	nt	0%	nt
COc1cc(-c2nc3sccn3c2Nc2c(C)cccc2C)ccc1O	1.1µM*	nt	-34%	nt
Cc1ccc(CN2CCNC(=O)C2CC(=O)N(Cc2c(C)nn(C)c2C)C2CC2)o1 (configuration not stated)	32µM*	-6%	1%	7%
NC(=O)C(=CNc1nc(-c2ccc(Cl)c(Cl)c2)cs1)C(N)=O	2.2µM*	-10%	nt	nt
Cn1ncc2cc(NC(=S)NC(=O)c3ccccc3)ccc21	18µM*	1%	-2%	5%
C=CCn1c(CCC(=O)O)ccc1-c1ccccc1	45µM*	-4%	-4%	5%
CCOc1ccc(OCC(=O)OCn2c(SC)nnc(C)c2=O)cc1	10%	-1%	-13%	22%
N#Cc1ccc(CN2CCC3(CC2)CCN(C(=O)c2cccc(F)c2)CC3)cc1	nt	nt	1%	nt
Oc1c(C(c2cccs2)N2CCN(c3ccccc3)CC2)ccc2cccnc12 (configuration not stated)	0.71µM*	2%	nt	nt
O=C(O)c1ccc(-c2nc(-c3ccc(Cl)c(Cl)c3)cs2)cc1	?	-10%	-14%	-9%
Cc1cnc(C(=O)Nc2ccccc2-n2cccc2)cn1	50µM*	4%	3%	-25%
COc1ccc(C2/C=C\CN(Cc3ccco3)CC(=O)N2Cc2ccc(F)cc2)cc1 (configuration not stated)	32µM*	1%	-3%	-1%
O=C(O)CCCCCNC(=O)/C=C/c1ccco1	0%	-6%	-3%	0%
Cc1cc2c(C(C)C)c(O)c(O)c(C=O)c2c(O)c1-c1c(C)cc2c(C(C)C)c(O)c(O)c(C=O)c2c1O	50µM*	7%	-12%	nt
Cc1c(Cl)cccc1NC(CC(=O)c1ccccc1)C(=O)OCC(=O)c1cccs1 (configuration not stated)	8.9µM*	12%	-6%	?
Clc1ccc(CCNCc2ccncc2)c(Cl)c1	28µM*	-4%	-2%	7%
Cc1nc(SCC(=O)Nc2ccc(Cl)cc2C(F)(F)F)[nH]c(=O)c1Cc1ccccc1	-1%	nt	7%	nt
CC1(C)CC(=O)C(C=NCCN2CCN(C(=O)Cc3ccc(Cl)cc3)CC2)=C(O)C1	?	-3%	-5%	13%
O=C(CC(Nc1cccc(Cl)c1Cl)C(=O)OCC(=O)c1cccs1)c1ccccc1 (configuration not stated)	-34%	-2%	3%	?
Cc1ccc(C(=O)c2sc(Nc3ccc(F)cc3)nc2N)c(C)c1	-14%	nt	-14%	nt
CC(C)(C)N=Cc1c(O)ccc2oc3c(c12)CCCC3	0%	3%	1%	-10%
Cc1oc(-c2ccc(Cl)cc2)nc1CS(=O)CC(=O)NCc1ccccn1 (configuration not stated)	40µM*	-2%	-2%	-1%
CC(C)(C)C(=O)Cn1c(=O)n(-c2ccc(Cl)c(Cl)c2)c(=O)c2c3c(sc21)CCCC3	-6%	nt	1%	nt
SMILES	Sm TGR block	LmPK inh	TbPYK inhibitor	RE007 growth inh
CC(=O)N1CCc2cc(S(=O)(=O)NC(Cc3ccccc3)C(=O)Nc3cc(C)ccc3C)ccc21 (configuration not stated)	-4%	nt	1%	nt
CCC(CC)C(=O)NC1CC(=O)N(c2ccc3c(c2)OCCO3)C1 (configuration not stated)	6%	nt	-5%	nt
N[C@@H](Cc1ccc(N(CCCl)CCCl)cc1)C(=O)O	14µM*	nt	3%	6%[18.4 µM]
Cc1cc(S(=O)(=O)N2CCCC2)ccc1OCC(=O)NCc1ccco1	40µM*	-6%	3%	-4%
C#CC(=O)N(c1ccc(OC)c(OC)c1)C(C(=O)NC1CCCC1)c1cccs1 (configuration not stated)	5.6µM*	-6%	0%	26%
COc1cc(-c2n[nH]c(=S)n2-c2ccc(C)cc2)cc(OC)c1OC	10%	9%	8.9µM*	9%
O=[N+]([O-])c1cc2no[n+]([O-])c2cc1N1CCCCC1	nt	nt	14µM*	?
CN(Cc1ccccc1)C(=O)c1nc[nH]c1C(=O)N1CCc2ccccc2C1	35µM*	nt	-1%	11%
O=C(CCl)N1CCCC1c1ccc2c(c1)OCCO2 (configuration not stated)	3.5µM*	-7%	-19%	-1%
CCCC(C)(C)C(=O)N1CCC1(C)C(=O)NS(=O)(=O)c1ccccc1Cl (configuration not stated)	nt	nt	-4%	6%[18.4 µM]
Cc1ccc(S(=O)(=O)ON2C(=O)c3ccccc3C2=O)c(C)c1	1.4µM*	?	-20%	2%
COc1ccccc1NC(CC(=O)c1ccccc1)C(=O)OCC(=O)c1ccc(F)cc1 (configuration not stated)	20µM*	2%	-17%	-13%
O=CC(Br)P(=O)(N1CCOCC1)N1CCOCC1 (configuration not stated)	45µM*	1%	?	21%
CCOC(=O)c1ccc(NC(=O)CN2CCN(CCN=CC3=C(O)CC(C)(C)CC3=O)CC2)cc1	?	-5%	3%	52%
C[n+]1cccc(C2C(C#N)=C(N)Oc3c2ccc2ccccc32)c1 (configuration not stated)	40µM*	-4%	-3%	-13%
Cc1ccc(-n2ncc3c(N4CCN(CCO)CC4)ncnc32)cc1Cl	7.9µM*	nt	1%	nt
COc1ccc(NC(=O)C2(C)CCN2CCOc2ccc(C)cc2)cc1OC (configuration not stated)	nt	nt	4%	-9%[18.4 µM]
CCCCn1c(-c2ccco2)n[nH]c1=S	-2%	-28%	?	8%
Cc1cccc(NC(=O)C2CCC(CNS(=O)(=O)c3ccc(Br)s3)CC2)c1 (configuration not stated)	1%	nt	-3%	nt
C=CCNC(=S)Nc1c(C(=O)OC)[nH]c2cc(OC)ccc12	1.8µM*	-20%	-24%	20%
CC(=O)c1ccc(S(=O)(=O)N(C)C(C)CCc2ccco2)cc1 (configuration not stated)	40µM*	5%	-11%	-6%
CCCCCCCCOC(=O)C1=C(C)Nc2nnnn2C1c1cccs1 (configuration not stated)	3%	0%	-24%	32µM*
O=C(/C=C/Nc1ccc(F)cc1)c1ccco1	0%	13µM*	-17%	?
C1=C(c2ccccc2)CCN(c2ncnc3nc[nH]c23)C1	50µM*	-2%	-5%	2%
NC(=O)c1ccsc1NC(=O)CCS(=O)(=O)c1ccccc1	12%	-5%	6%	-9%
SMILES	Sm TGR block	LmPK inh	TbPYK inhibitor	RE007 growth inh
Cc1ccc(-n2nc(C)c3c(C(=O)Nc4ccc(Br)c(C)c4)cc(C)nc32)cc1	5%	nt	-7%	nt
O=C(NCCO)c1ccc2nc(-c3ccco3)c(-c3ccco3)nc2c1	1.8µM*	4%	-37%	-19%
CO/N=C1/CC2(CC3CC(C/C=C(/C)CC(C)/C=C\C=C4\COC5C(O)C(C)=CC(C(=O)O3)C45O)O2)OC(/C(C)=C/C(C)C)C1C (configuration not stated)	nt	nt	-9%	nt
CC1CCCCC1NC(=O)NC(=O)CCl (configuration not stated)	14µM*	3%	-5%	-5%
CC(=O)OCC1=C(C(=O)O)N2C(=O)C(NC(=O)c3ccc(COc4c(C)cccc4Cl)o3)C2SC1 (configuration not stated)	20µM*	18%	1%	13%
CC(=O)Nc1cc2c(cc1NC(=O)Cn1nc(-c3ccccc3F)ccc1=O)OCCO2	45µM*	2%	7%	-1%
O=C(C=Cc1cccc(O)c1)c1ccccc1O	nt	nt	4%	25µM*
COc1ccc2[nH]cc(C(=O)CN(C)C)c2c1	nt	nt	4%	-3%
CC(NC(=O)CCCN1C(=O)CCn2nc(-c3cn(C)c4ccccc34)cc21)c1ccccc1 (configuration not stated)	2%	nt	3%	nt
